Screening results: PubChem, National Center for Advancing Translational Sciences (NCATS)
Shown are actives, neighbours in structure and some others; about 21% of the full set was active somewhere.
Pf growth 48h: Primary qHTS for delayed death inhibitors of the malarial parasite plastid, 48 hour incubation; Potency, µM (top dose mostly 28.7 µM), for inactives: at the highest dose activity change, negative = inhibition, hits mostly inhibitors; AID 504832, 2011; P. falciparum luciferase growth in erythrocytes, 48 h; 310,000 tested, 5.9% active; further: potency means the concentration at half of the fitted maximal effect; on the % scale 0 is the no-effect control and ±100 the full control effect
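Cell-based growth assay: transgenic P. falciparum expressing firefly luciferase, cultured in red cells within RPMI 1640 containing 0.5% w/v Albumax, 24 mM bicarbonate and gentamycin. A drop in luciferase activity indicates inhibition.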
CHX counter: Cycloheximide Counterscreen for Small Molecule Inhibitors of Shiga Toxin | cell reporter, cycloheximide protein synthesis inhibition counterscreen | max response, % | 300,000 tested, 12% active | AID 2314, 2010; in the data active means max response mostly above about 13%, no sharp cut-off; inactive means mostly below about 14%; further: read at 38.3 µM for the half of the compounds with a filed dose; 0% is about no effect
Shiga inhibitor: A qHTS for Small Molecule Inhibitors of Shiga Toxin. Vero cells, Shiga toxin protein synthesis inhibition reporter. inhibition, % at 38.7 µM. 290,000 tested, 9.2% active. AID 2315, 2010; in the data active means inhibition mostly above about 28%, no sharp cut-off; inactive means mostly below about 43%; further: 0% is about no effect
Pf growth 96h: Primary qHTS for delayed death inhibitors of the malarial parasite plastid, 96 hour incubation; P. falciparum luciferase reporter growth, 96 h; Potency, µM (doses to about 28.7 µM), for the others: at the top dose activity change, negative = inhibition, actives largely listed as inhibitors; 320,000 tested, 6.9% active; AID 504834, 2011; further: potency means the concentration at half of the fitted maximal effect; on the % scale 0 is the no-effect control and ±100 the full control effect
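Plates of compound plus infected erythrocytes (2% hematocrit, 0.05% parasitemia final) incubate 96 hours, 37 C, 5% CO2. Detection reagent added; reduced luminescence from the parasites' luciferase reporter flags inhibition.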
Starred values were filed as active, the others as inactive; i = inactive; ? = inconclusive; nt = not tested or not shown; [ ] = dose if it differs, or a comment. Unless noted, the call rests on the fitted dose curve; in most records, active means well fitted inhibition curve with a large enough effect; inconclusive means small, poorly fitted or top-dose-only effect, or another doubt; inactive means no such curve, though single readings can be large or run the other way.

SMILES	Pf growth 48h	CHX counter	Shiga inhibitor	Pf growth 96h
CC(C)C[C@H](NC(=O)[C@H](CC(C)C)NC(=O)[C@H](CCC(N)=O)NC(=O)[C@H](CO)NC(=O)[C@@H]1CCCN1C(=O)[C@H](CO)NC(=O)[C@H](CO)NC(=O)[C@@H](NC(=O)[C@H](Cc1cnc[nH]1)NC(=O)[C@H](CCC(=O)O)NC(=O)[C@H](Cc1ccc(O)cc1)NC(=O)[C@H](CCCCN)NC(=O)[C@H](CCC(N)=O)NC(=O)[C@H](Cc1ccc(O)cc1)NC(=O)[C@H](CC(=O)O)NC(=O)[C@@H](NC(=O)[C@@H]1CCCN1C(=O)[C@H](CC(=O)O)NC(=O)[C@H](CC(N)=O)NC(=O)[C@H](CC(=O)O)NC(=O)CNC(=O)[C@H](CC(=O)O)NC(=O)[C@@H]1CCCN1C(=O)[C@H](CCC(N)=O)NC(=O)[C@H](Cc1ccc(O)cc1)NC(=O)[C@H](C)NC(=O)[C@H](Cc1c[nH]c2ccccc12)NC(=O)[C@H](Cc1ccccc1)NC(=O)[C@@H](NC(=O)[C@@H](N)CO)[C@@H](C)O)[C@@H](C)O)[C@@H](C)O)C(=O)N[C@@H](C)C(=O)N1CCC[C@H]1C(=O)NCC(=O)N[C@@H](CC(=O)O)C(=O)N[C@@H](Cc1ccc(O)cc1)C(=O)O	nt	-9	-1	nt
CCOC(=O)CSc1nc(C2CC2)cc(-c2ccc(Cl)cc2)c1C#N	10µM*	-5	14	-27%
Cc1ccccc1C(=O)Nc1nc2c(C)csc2c(=O)s1	25%	-2	-13	0%
COC(=O)C1=C(N)Oc2cc(C)n(CCCn3ccnc3)c(=O)c2C1c1ccc(Cl)cc1 (configuration not stated)	3.3µM*	-2	-11	4.7µM*
COc1ccc(N2CCC(CNC(=S)Nc3cccc(OC)c3)C2)cc1 (configuration not stated)	?	-2	-3	-3%
CN(Cc1ccncn1)C(=O)C1CCC(=O)N(Cc2cccc(C(F)(F)F)c2)C1 (configuration not stated)	18%	3	-9	4%
Cc1occc1C(=O)N/N=C/c1cccnc1	50%	25*	75*	24%
O=C(CSc1ccccn1)N/N=C/C=C/c1ccccc1	?	32*	90*	173%
CN(CCC#N)C(=O)COC(=O)c1ccc2c(c1)C(=O)N(C1CCCCC1)C2=O	5%	7	-4	9%
O=C(Nc1ccc2c(c1)OCO2)OCc1ccccc1	226%	25*	81*	nt
Cc1ccc(C)c(S(=O)(=O)N(C)C2CCS(=O)(=O)C2)c1 (configuration not stated)	39%	nt	nt	31%
Cc1cc(NS(=O)(=O)c2ccc(NC(=O)CCSc3ccc(F)cc3)cc2)nc(C)n1	96%	9	26	67%
CC(=O)c1ccccc1C(=O)N1CCCC(CNC(=O)c2ccccc2Cl)C1 (configuration not stated)	16%	27*	32	?
Cc1ccc(S(=O)(=O)N/N=C/c2ccccc2O)cc1	13%	-2	-5	-25%
COCC(=O)Nc1c(C(=O)Nc2ccc3c(c2)OCCO3)oc2ccccc12	369%	36*	93*	i
O=C(NCc1cccc(Cl)c1)c1ccc(CS(=O)Cc2ccccc2Cl)o1 (configuration not stated)	-1%	-2	-8	?
COc1ccc(S(=O)(=O)N(C)CC(=O)NCc2ccccc2)cc1OC	-8%	-1	-1	43%
COc1cccc(C(=O)Oc2ccccc2/C=C\C(=O)c2cc3ccccc3o2)c1	?	86*	63*	?
O=C(Nc1ccc(F)cc1)c1ccc(Br)c(S(=O)(=O)N2CCOCC2)c1	?	8	28	4%
CN(C)c1ccc(C(=O)NC2(N3CCC3=O)CCCC2)cc1	-7%	22*	27	?
CCn1c(SCC(=O)Nc2ccccc2C(=O)OC)nnc1-c1ccc(N)cc1	?	1	-5	?
NC(=O)C1CCCN(C(=O)c2ccc3oc(Cc4ccc(Cl)cc4)nc3c2)C1 (configuration not stated)	2%	14	35	?
Nc1cccc(-c2nc3ncccc3o2)c1	9%	31*	56*	15%
CCN1CCN(c2ncnc3c2sc2nc(N4CCOCC4)c4c(c23)CCC4)CC1	-4%	-5	22	52%
COC(=O)CSc1nnc(-c2c[nH]c3ccccc23)o1	11%	-2	nt	?
SMILES	Pf growth 48h	CHX counter	Shiga inhibitor	Pf growth 96h
COc1cc(C(=O)Oc2cccnc2)cc(OC)c1OC	-11%	7	-13	-15%
O=C(Nc1ccc(Cl)cc1)Nc1ccc(N2CCOCC2)cc1	8%	19*	30*	1%
O=C(NC1CCCC1)C(c1ccncc1)N(C(=O)c1ccco1)c1ccc(Cl)cc1 (configuration not stated)	0%	-6	-3	?
CC(CCc1ccccc1)NC(=O)c1ccc(NC(=O)c2cccc(Br)c2)cc1 (configuration not stated)	15µM*	-7	-14	9.3µM*
N#Cc1ccccc1OCC(=O)Nc1ccc2c(c1)OCCO2	211%	nt	nt	93%
Cc1ccc(NC(=O)c2sc3nc[nH]c(=O)c3c2C)c(C)c1	73%	27*	23	?
CC(C#N)Sc1nnc(-c2ccccc2F)n1C1CC1 (configuration not stated)	-7%	-5	-8	12%
O=C(NCCC1=CCCCC1)c1cc2c(s1)CS(=O)(=O)C2	39%	17*	25*	2%
Clc1ccccc1CSc1cc2c(nn1)-c1ccccc1CC2	71%	42*	165*	2%
O=[N+]([O-])c1cc(Br)c(OCc2nnc(-c3ccccc3)o2)c(Br)c1	?	11	8	-4%
Cc1cccc(-n2ncc3c(N4CCC(C)CC4)ncnc32)c1	nt	68*	95*	81%
COc1ccccc1C1c2c(C)nn(-c3ccccc3)c2NC(=O)C1NC(=O)c1ccccc1 (configuration not stated)	?	-2	5	?
Cc1ccc(C(=O)N/C(N)=N/c2nc3ccccc3o2)cc1	nt	10	23	7%
CCN(C(=O)c1c(C)noc1C)c1c(N)n(Cc2ccccc2)c(=O)[nH]c1=O	7%	nt	nt	25%
CCOC(=O)N1CCC(n2c(SCC(=O)N3CCCC3)nc3ccccc3c2=O)CC1	?	-2	-8	?
COc1ccc(-c2nc(CSCC(=O)NC3CCCc4ccccc43)c(C)o2)cc1OC (configuration not stated)	nt	-1	-12	8.3µM*
Clc1ccc(-n2ncc3c(NCC4CCCO4)ncnc32)cc1 (configuration not stated)	164%	40*	50*	146%
Cc1ccc(CC(=O)NCc2cccnc2)cc1	12%	-1	-8	4%
Cc1ccoc1C(=O)N1CCN(C(=O)c2occc2C)CC1	9%	-4	1	-1%
Cc1ccc(S(=O)(=O)C(CNC(=O)C(C)C)c2cccs2)cc1 (configuration not stated)	4%	-1	-10	27%
CC(C)(C)C(=O)/C=c1\s/c(=C\c2ccc(-c3ccc([N+](=O)[O-])cc3)o2)c(=O)n1CC(=O)NC(N)=O	?	14	10	25%[5.75 µM]
CCn1cnc2cc(NCc3nc4ccccc4n3Cc3ccccc3)ccc21	9%	33*	50*	152%
O=C(N/N=C/c1ccccc1Br)c1ccc(CSc2cccc3cccnc23)cc1	nt	12*	8	?
Cc1cccc(NC(=O)Cn2cnc3c(oc4ccccc43)c2=O)c1C	21%	4	2	8%
O=C(NCCOc1ccccc1)C1CCCCC1	103%	29*	72*	?
SMILES	Pf growth 48h	CHX counter	Shiga inhibitor	Pf growth 96h
O=c1nc2c(-c3ccccc3F)n[nH]n2c2ccccc12	80%	20*	80*	?
CSCCC(=O)N(C)CC1CCCN(CCc2cccc(C(F)(F)F)c2)C1 (configuration not stated)	-10%	-5	11	?
Nn1cnnc1N/N=C/c1cc(Br)cc(Br)c1O	0%	-3	-14	70%
Cc1cc(C)c(S(=O)(=O)c2ccccc2)c(N2CCOCC2)n1	?	-4	-10	-7%
CS(=O)(=O)NCCNc1ccc(C(F)(F)F)cc1[N+](=O)[O-]	14%	-1	-13	3%
O=[N+]([O-])c1ccc(N/N=C/c2cccnc2)cc1	-21%	33*	41*	?
COc1ccc(C)c2sc(=NC(=O)c3ccccc3)n(C)c12	181%	18*	69*	261%
COC(=O)Cc1ccc(NC(=S)NNC(=O)C2CC2)cc1	12%	-4	-23	10%
